Screening results deposited in PubChem by National Center for Advancing Translational Sciences (NCATS).
In the library only some 9.5% were active in any assay of this set; here they are far more common.
SARS PLP yeast – inhibitors of SARS-CoV papain-like protease in yeast. S. cerevisiae expressing SARS-CoV PLpro, growth rescue. Potency, µM (doses to about 32.9 µM), actives largely listed as activators. 330,000 compounds, 0.19% hits. AID 485353; also: nearly all actives have a fitted effect of over 55% in size
Pf growth 48h – inhibits P. falciparum growth in the first generation, 48 h; P. falciparum luciferase growth in erythrocytes, 48 h; Potency, µM (series often up to 28.7 µM), usual class: inhibitors; 310,000 compounds, 5.9% hits; AID 504832; active = well fitted inhibition curve with a large enough effect; inconclusive = small, poorly fitted or top-dose-only effect, or another doubt; inactive = no such curve, though single readings can be large or run the other way
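Luciferase-expressing P. falciparum in infected erythrocytes (2% hematocrit, 0.1% parasitemia final) in RPMI 1640/0.5% Albumax were exposed to compound for 48 hours at 37 C, 5% CO2; growth read as luminescence.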
Pf growth 96h – P. falciparum growth inhibition at 96 hour, primary screen for plastid delayed-death inhibitors; 320,000 compounds, 6.9% hits; Potency, µM (doses to about 28.7 µM), usual class: inhibitors; P. falciparum luciferase reporter growth, 96 h; AID 504834; active = well fitted inhibition curve with a large enough effect; inconclusive = small, poorly fitted or top-dose-only effect, or another doubt; inactive = no such curve, though single readings can be large or run the other way
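Two-generation exposure (96 h) targets delayed-death phenotype. Reporter parasites carrying integrated firefly luciferase, in red cells at 2% hematocrit and 0.05% parasitemia final, kept at 37 C, 5% CO2; luminescence loss indicates inhibition.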
RE007 growth inh – less growth of the S. pombe RE007 Vpr strain. S. pombe RE007 Vpr strain, BacTiter-Glo ATP luminescence, 24 h. Potency, µM (titrated, usually from 92.2 µM), actives largely listed as inhibitors. 360,000 compounds, 0.21% hits. AID 651644; active = well fitted falling curve with a large enough effect; inconclusive = small, poorly fitted or top-dose-only effect; inactive = no such curve, though single readings can be large or run the other way; also: nearly all actives have a fitted effect of over 50% in size
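Fission yeast strain RE007, carrying one chromosomally integrated HIV-1 vpr copy, was seeded at OD 0.01 in PMG+AL medium with 23 nL pinned compound. After 24 h at 30 °C and 99% humidity, viability was read by BacTiter-Glo luminescence.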
NS1 inh – influenza NS1 inhibition; Potency, µM (titrated, usually from 46.1 µM); 270,000 compounds, 0.4% hits; also: actives are rising curves; nearly all actives have a fitted effect of over 50% in size
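Compounds were scored for reversing the slow growth caused by influenza A NS1 in S. cerevisiae, measured by optical density at 600 nm. Assay medium contained 2% galactose at pH 6.0; NS1-free yeast of the same strain were the positive control.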
Numbers stand for hits; [ ] = another dose, or the depositor's remark. Unless noted, calls follow the shape of the full dose curve.

Results for COc1ccc(OC)c(C2=NOC(C(=O)Nc3ccccc3SC)C2)c1 (stereo not drawn) ?
SARS PLP yeast: inactive; Pf growth 96h: inconclusive; RE007 growth inh: inactive; NS1 inh: inactive

Results for O=C1CCCN1CCC1CCN(C2CC(=O)N(Cc3ccc(N4CCCC4=O)cc3)C2=O)CC1 (stereo not drawn) ?
SARS PLP yeast: inactive; Pf growth 48h: inconclusive; RE007 growth inh: inconclusive; NS1 inh: inactive

Results for Cc1ccc(NS(=O)(=O)c2c(C)nc3sccn3c2=O)cc1C ?
SARS PLP yeast: inactive; Pf growth 48h: inactive; Pf growth 96h: inconclusive; RE007 growth inh: inactive; NS1 inh: inactive

How did COC(=O)[C@@]1(Cc2ccc(OC)cc2)[C@H]2c3cc(C(=O)N4CCCC4)n(CCc4c[nH]c5ccc(O)cc45)c3C[C@H]2CN1C(=O)c1ccccc1 do in these assays?
SARS PLP yeast: inactive; Pf growth 48h: 1µM; Pf growth 96h: 2.1µM; NS1 inh: inconclusive

Results for CC(C)(C)Nc1c([N+](=O)[O-])c(=O)sc2ccccc12 ?
SARS PLP yeast: inactive; Pf growth 48h: inactive; Pf growth 96h: inactive; RE007 growth inh: inactive

What do the screens show for `CCCn1c(NC(=O)c2ccc(Cl)c(S(=O)(=O)N3CCCC3)c2)nc2ccccc21`?
SARS PLP yeast: inactive; Pf growth 48h: 5.9µM; Pf growth 96h: 5.2µM; RE007 growth inh: inactive; NS1 inh: inactive

What do the screens show for `Cc1ccc(C)c(NC(=O)C2CCCC2)c1`?
RE007 growth inh: inactive

What do the screens show for `Cc1ccc2cc(CN(C(=O)c3ccncc3)C(C)C)c(=O)[nH]c2c1`?
SARS PLP yeast: inactive; Pf growth 48h: inconclusive; Pf growth 96h: 8.3µM; RE007 growth inh: inactive; NS1 inh: inactive

How did O=C(COC(=O)c1cccc(C(=O)OCC(=O)NC2CC2)n1)NC1CC1 do in these assays?
SARS PLP yeast: inactive; Pf growth 48h: inactive; Pf growth 96h: inactive; RE007 growth inh: inactive

Results for S=c1nc(-c2nc(=S)[nH]c3c2CCCCCCCCCC3)c2c([nH]1)CCCCCCCCCC2 ?
NS1 inh: inactive

What do the screens show for `Nc1ccc2nc(Cc3ccccc3)[nH]c2c1`?
SARS PLP yeast: inactive; Pf growth 48h: 9.28µM; Pf growth 96h: 10.4µM; RE007 growth inh: inactive; NS1 inh: inactive

How did COc1ccccc1NC(=S)N(Cc1ccco1)Cc1cc2cc(C)ccc2[nH]c1=O do in these assays?
SARS PLP yeast: inactive; Pf growth 48h: 11.7µM; Pf growth 96h: inconclusive; RE007 growth inh: inactive; NS1 inh: inactive

What do the screens show for `CCC(=NCc1ccc(Cl)c(Cl)c1)c1nc(-c2ccco2)oc1O`?
SARS PLP yeast: inactive; Pf growth 48h: inconclusive; Pf growth 96h: 12µM; RE007 growth inh: inactive; NS1 inh: inactive

What do the screens show for `Cc1cc(C)c(NC(=S)NC(NC(=O)c2ccccc2)C(Cl)(Cl)Cl)c(C)c1` (stereo not drawn)?
SARS PLP yeast: inactive; Pf growth 48h: 3.29µM; Pf growth 96h: inactive; RE007 growth inh: inactive; NS1 inh: inactive

How did CCOc1ccc(C/C(O)=C2\C(=O)CC(C)(C)CC2=NCC(=O)O)cc1OCC do in these assays?
SARS PLP yeast: inactive; Pf growth 48h: inactive; Pf growth 96h: inactive; RE007 growth inh: inactive

Results for COc1ccc(COc2cc(-c3cccc(OC)c3)nc3ccc(NC(=O)c4ccccc4)cc23)cc1 ?
SARS PLP yeast: inactive; Pf growth 48h: 12µM; Pf growth 96h: 12µM; RE007 growth inh: inactive; NS1 inh: inconclusive

What do the screens show for `N#Cc1nnn(-c2ccc(Cl)cc2)c1N`?
SARS PLP yeast: inactive; Pf growth 48h: inactive; Pf growth 96h: inactive; RE007 growth inh: inactive; NS1 inh: inactive

What do the screens show for `O=C(NCCOc1ccccc1)c1cc(C(=O)NCCOc2ccccc2)cc([N+](=O)[O-])c1`?
SARS PLP yeast: inactive; Pf growth 48h: 12µM; Pf growth 96h: inconclusive; RE007 growth inh: inactive; NS1 inh: inconclusive

What do the screens show for `COc1ccccc1NC(=S)N(Cc1ccccc1)Cc1cccs1`?
SARS PLP yeast: inactive; Pf growth 48h: inactive; Pf growth 96h: 13.1µM; RE007 growth inh: inactive

Results for C=C(CCC(=O)c1ccccc1)C(=O)c1ccccc1 ?
SARS PLP yeast: inactive; Pf growth 48h: inactive; Pf growth 96h: inactive; RE007 growth inh: 31.6µM; NS1 inh: inactive

Results for CN(CCCC(=O)N1CCN(c2ncccn2)CC1)S(=O)(=O)c1ccc(F)cc1 ?
SARS PLP yeast: inactive; RE007 growth inh: inactive

What do the screens show for `COC(=O)c1ccc(OCC(O)CN2CCc3cc(OC)c(OC)cc3C2c2ccccc2)cc1` (stereo not drawn)?
SARS PLP yeast: inactive; Pf growth 48h: inconclusive; Pf growth 96h: 10µM; RE007 growth inh: inactive; NS1 inh: inactive

How did C/C(=N\NC(=O)C1CC1(c1ccccc1)c1ccccc1)c1cccc([N+](=O)[O-])c1 (stereo not drawn) do in these assays?
SARS PLP yeast: inactive; Pf growth 48h: inactive; Pf growth 96h: inconclusive; RE007 growth inh: inactive; NS1 inh: inactive

How did O=C(Nc1ccn(Cc2c(F)c(F)cc(F)c2F)n1)c1cccc(Cn2cc([N+](=O)[O-])cn2)c1 do in these assays?
SARS PLP yeast: inactive; Pf growth 96h: 9.3µM; RE007 growth inh: inactive; NS1 inh: inactive

What do the screens show for `COc1cccc(/C=C2\SC(=S)N(CCCC(=O)Nc3ccc(C(=O)O)cc3)C2=O)c1`?
SARS PLP yeast: inconclusive; Pf growth 48h: inconclusive; Pf growth 96h: 8.28µM; RE007 growth inh: inactive; NS1 inh: inactive

Results for Cc1ccc(-c2oc3ccccc3c(=O)c2O)cc1 ?
SARS PLP yeast: inactive; Pf growth 48h: 3.7µM; Pf growth 96h: inactive; RE007 growth inh: inactive; NS1 inh: inactive

How did C=CCOc1c(Br)cc(/C=N/Nc2ccc(C(=O)O)cc2)cc1OCC do in these assays?
SARS PLP yeast: inactive; Pf growth 48h: inactive; Pf growth 96h: inactive; RE007 growth inh: inactive; NS1 inh: inactive

How did CN1[C@H]2CC(OC(=O)[C@H](CO)c3ccccc3)C[C@H]1[C@H]1O[C@H]12 (stereo partly drawn) do in these assays?
Pf growth 48h: inactive; Pf growth 96h: inactive

What do the screens show for `O=C(c1ccco1)N1CCN(c2ncnc3c2[nH]c2ccc(Cl)cc23)CC1`?
SARS PLP yeast: inconclusive; Pf growth 48h: inconclusive; Pf growth 96h: inconclusive; NS1 inh: 2.24µM

Results for CCOC(=O)c1[nH]c2ccc(OC)cc2c1NC(=O)OC ?
SARS PLP yeast: inactive; Pf growth 48h: inactive; Pf growth 96h: inactive; RE007 growth inh: inactive; NS1 inh: inactive

What do the screens show for `Cc1cc(S(=O)(=O)Nc2cccc([N+](=O)[O-])c2)c(C)s1`?
SARS PLP yeast: inactive; Pf growth 48h: inactive; Pf growth 96h: 2.08µM; RE007 growth inh: inactive; NS1 inh: inactive

Results for FC(F)(F)c1cc(C(F)(F)F)c2ccc(N/N=C/c3cccc(Cl)c3)nc2n1 ?
SARS PLP yeast: inactive; Pf growth 48h: inactive; Pf growth 96h: inactive; NS1 inh: inactive
